In the antibiotic and cytotoxicity screens of Wong et al. (2023) one finds cytotoxicity call data, which are given here for 64 compounds.

Screen size: about 39,000 compounds; about 3,300 (8.5%) were called active. The sample holds actives, similar compounds and a random draw of the others, so the mix is not that of the screen.

This assay has as its system HepG2. In words: cytotoxicity call (relative viability < 0.9). The conditions noted are these: 10 µM.
As to `C[C@@H]1CN([C@@H](C)CO)C(=O)c2cccc(NC(=O)c3ccc(-c4nccs4)cc3)c2O[C@H]1CN(C)C(=O)Nc1ccc2c(c1)OCO2`, the cytotoxicity call was “inactive”. Turning to `COc1ccc(S(=O)(=O)Nc2ccc3c(c2)C(=O)N([C@@H](C)CO)C[C@H](C)[C@@H](CN(C)S(=O)(=O)c2ccc(Cl)cc2)OCCCC[C@H](C)O3)cc1`, the cytotoxicity call was “active”. Turning to `C=C(CO)C(=O)O[C@@H]1[C@H]2C(=C)C(=O)O[C@@H]2[C@H]2O[C@]2(C)CC/C=C(/C(=O)OC)[C@H]1OC(C)=O`, the cytotoxicity call is “active”. The same measure for `O=C(C[C@H]1CC[C@@H]2NC[C@H](O)COC[C@H]2O1)NCCN1CCCCC1`: “inactive”. The same measure for `C[C@@H]1CN([C@H](C)CO)C(=O)c2cccc(NC(=O)Nc3ccccc3)c2O[C@H]1CN(C)Cc1ccc(C(=O)Nc2ccccc2N)cc1`: “inactive”; for `COc1ccccc1S(=O)(=O)N(C)C[C@H]1Oc2cc(C#CCC(C)C)ccc2S(=O)(=O)N([C@@H](C)CO)C[C@@H]1C`: “inactive”. Take `C[C@H]1CN([C@@H](C)CO)C(=O)c2cc(NS(=O)(=O)c3cccs3)ccc2O[C@H]1CN(C)Cc1ccncc1`: the cytotoxicity call was “inactive”. `COC(=O)c1cc(S(=O)(=O)N2CCOCC2)cn1C`: the cytotoxicity call was “inactive”. The same measure for `C[C@@H]1CN([C@@H](C)CO)C(=O)Cc2cc(NC(=O)Nc3ccc4c(c3)OCO4)ccc2O[C@H]1CN(C)Cc1ccc(-c2ccccc2)cc1`: “active”. For the compound `C[C@H]1CN([C@@H](C)CO)C(=O)c2cc(NC(=O)CCN3CCOCC3)ccc2O[C@H]1CN(C)Cc1ccccc1`, the cytotoxicity call was “inactive”. As for `Nc1cccc(OCc2ccccc2)c1`, the cytotoxicity call was “inactive”. As for `C[C@H](CO)N1C[C@H](C)[C@@H](CN(C)S(=O)(=O)c2cn(C)cn2)Oc2ccc(NS(=O)(=O)c3ccc(F)cc3)cc2C1=O`, the cytotoxicity call was “inactive”. As for `C[C@H]1CN([C@@H](C)CO)C(=O)Cc2cc(NC(=O)CCC(F)(F)F)ccc2O[C@@H]1CN(C)Cc1ccc(Oc2ccccc2)cc1`, the entry is “inactive”; as for `C[C@H](CO)N1C[C@H](C)[C@H](CN(C)S(=O)(=O)c2ccc(Cl)cc2)Oc2ccc(NC(=O)Cn3cnnn3)cc2CC1=O`, “inactive”; as for `COc1ccc(CN(C)C[C@@H]2OCCCC[C@H](C)Oc3ccc(NS(=O)(=O)c4ccc(F)cc4)cc3C(=O)N([C@H](C)CO)C[C@@H]2C)cc1`, “active”. As for `C[C@H](CO)N1C[C@H](C)[C@@H](CN(C)S(C)(=O)=O)Oc2ccc(NC(=O)C3CCCCC3)cc2CC1=O`, the entry is “inactive”; as for `Cc1ccc(S(=O)(=O)N(C)C[C@@H]2OCCCC[C@@H](C)Oc3ccc(NC(=O)Nc4ccc(F)cc4)cc3C(=O)N([C@H](C)CO)C[C@@H]2C)cc1`, “inactive”; as for `Cc1noc(C)c1NC(=O)Nc1ccc2c(c1)CC(=O)N([C@@H](C)CO)C[C@@H](C)[C@@H](CN(C)Cc1ccc(C(=O)Nc3ccccc3N)cc1)O2`, “inactive”. Take `C[C@H](CO)N1C[C@H](C)[C@H](CN(C)Cc2ccc(Cl)c(Cl)c2)OCCCC[C@H](C)Oc2ccc(NC(=O)C3CCCCC3)cc2C1=O`: the cytotoxicity call is “inactive”. With `C[C@@H]1CN([C@H](C)CO)C(=O)Cc2cc(NC(=O)C3CC3)ccc2O[C@H]1CN(C)C(=O)Nc1ccc2c(c1)OCO2`, the cytotoxicity call is “inactive”.

On to `C[C@H]1CCCCO[C@@H](CN(C)CC2CCCCC2)[C@@H](C)CN([C@@H](C)CO)C(=O)c2cc(NC(=O)Cc3ccccc3)ccc2O1`, for which the cytotoxicity call is “active”. As for `C[C@@H]1CN(CCO[Si](C)(C)C(C)(C)C)C(=O)c2cc(NC(=O)Nc3ccccc3)ccc2O[C@@H](C)CCCCO[C@H]1CN(C)S(=O)(=O)c1ccc(F)cc1`, the entry is “inactive”; as for `COC(=O)c1c(C(=O)OC)c2n(c(=O)c1-c1ccccc1)[C@@H]1c3ccccc3O[C@@](CO)([C@@H]1CO)N2C`, “inactive”; as for `Clc1ccc(C(c2ccc(Cl)cc2)[n+]2ccn(C[C@@H](OCc3ccc(Cl)cc3Cl)c3ccc(Cl)cc3Cl)c2)cc1`, “active”.

As for `C[C@H](CO)N1C[C@H](C)[C@H](CN(C)Cc2ccc(C(=O)O)cc2)Oc2c(NC(=O)C3CC3)cccc2C1=O`, the cytotoxicity call was “inactive”.

Regarding `COc1ccc([Si](C)(C)[C@@H]2[C@@H](CC(=O)N(CCO)Cc3ccccc3)O[C@]3(C(=O)N(Cc4cccc(N5CCOC5=O)c4)c4ccccc43)[C@H]2C)cc1`, the cytotoxicity call is “inactive”. The same measure for `COc1ccc(S(=O)(=O)N(C)C[C@@H]2OCCCC[C@H](C)Oc3ccc(NS(=O)(=O)c4cn(C)cn4)cc3C(=O)N([C@H](C)CO)C[C@@H]2C)cc1`: “inactive”. Turning to `Cc1ccc(S(=O)(=O)Nc2ccc3c(c2)C(=O)N([C@H](C)CO)C[C@H](C)[C@H](CN(C)Cc2ccc(C(F)(F)F)cc2)O3)cc1`, the cytotoxicity call was “active”. In the case of `Cc1noc(C)c1NC(=O)Nc1ccc2c(c1)C(=O)N([C@H](C)CO)C[C@H](C)[C@@H](CN(C)Cc1ccccc1)OCCCC[C@H](C)O2`, the cytotoxicity call is “inactive”. As for `CCCC#Cc1cnc2c(c1)C(=O)N([C@@H](C)CO)C[C@H](C)[C@@H](CN(C)S(=O)(=O)c1cccc(OC)c1)O2`, the cytotoxicity call was “inactive”. With `C[C@@H]1CCCCO[C@H](CN(C)C(=O)Nc2ccc(F)cc2)[C@@H](C)CN([C@H](C)CO)C(=O)c2cc(NS(=O)(=O)c3cccs3)ccc2O1`, the cytotoxicity call was “inactive”. The same measure for `C[C@@H]1CN([C@H](C)CO)C(=O)c2cccc(NC(=O)c3cnccn3)c2O[C@@H]1CN(C)S(=O)(=O)c1ccccc1`: “inactive”; for `C[C@@H]1CN([C@H](C)CO)C(=O)Cc2cc(NS(=O)(=O)c3ccc(Cl)cc3)ccc2O[C@@H]1CN(C)Cc1ccc(C(F)(F)F)cc1`: “inactive”; for `COc1ccc(S(=O)(=O)N2C[C@@H](O)COC[C@H]3O[C@@H](CC(=O)NCc4ccc(Cl)c(Cl)c4)CC[C@@H]32)cc1`: “active”.

For the compound `C[C@@H]1CCCCO[C@@H](CN(C)Cc2ccccc2)[C@H](C)CN([C@@H](C)CO)C(=O)c2cc(NC(=O)Nc3ccc(C(F)(F)F)cc3)ccc2O1`, the cytotoxicity call is “active”. For the compound `CC(C)NC(=O)N(C)C[C@H]1Oc2ccc(NS(=O)(=O)c3cccs3)cc2C(=O)N([C@H](C)CO)C[C@@H]1C`, the cytotoxicity call was “inactive”. Regarding `COc1ccc(S(=O)(=O)Nc2ccc3c(c2)C(=O)N([C@@H](C)CO)C[C@H](C)[C@H](CN(C)S(=O)(=O)c2ccc(Cl)cc2)OCCCC[C@H](C)O3)cc1`, the cytotoxicity call is “inactive”. As to `O=C(N/N=C/c1ccc(CO)o1)c1ccccn1`, the cytotoxicity call was “inactive”. The same measure for `C[C@H]1CN([C@@H](C)CO)C(=O)Cc2cc(NC(=O)CCC(F)(F)F)ccc2O[C@H]1CN(C)Cc1ccc(-c2ccccc2)cc1`: “active”; for `COc1cc(-c2ccc(NN=C3C=Cc4c(S(=O)(=O)O)cc(S(=O)(=O)O)c(N)c4C3=O)c(OC)c2)ccc1NN=C1C=Cc2c(S(=O)(=O)O)cc(S(=O)(=O)O)c(N)c2C1=O`: “active”. As for `Cc1ccc(S(=O)(=O)N2C[C@H](O)COC[C@@H]3O[C@H](CC(=O)N[C@@H]4CCN(Cc5ccccc5)C4)CC[C@H]32)cc1`, the cytotoxicity call was “inactive”. With `COc1ccc(S(=O)(=O)N(C)C[C@@H]2Oc3ccc(NC(=O)NC(C)C)cc3C(=O)N([C@H](C)CO)C[C@H]2C)cc1`, the cytotoxicity call is “inactive”.

Consider `C[C@H]1CN([C@@H](C)CO)C(=O)c2cccc(NS(C)(=O)=O)c2O[C@H]1CN(C)S(=O)(=O)c1ccc(Cl)cc1`, for which the cytotoxicity call is “inactive”. As to `COc1cccc(S(=O)(=O)N[C@@H]2CC[C@H](CCn3cc(-c4ccccc4OC)nn3)O[C@@H]2CO)c1`, the cytotoxicity call is “inactive”. `C[C@@H]1CN([C@@H](C)CO)S(=O)(=O)c2ccc(C#C[C@@H](C)O)cc2O[C@@H]1CN(C)C(=O)Nc1ccccc1`: the cytotoxicity call is “inactive”. As for `COc1ccc(NC(=O)Nc2ccc3c(c2)C(=O)N([C@H](C)CO)C[C@H](C)[C@@H](CN(C)CC2CC2)OCCCC[C@@H](C)O3)cc1`, the entry is “inactive”.

Turning to `CNC(=O)[C@H]1Cc2ccccc2N1C(=O)COC`, the cytotoxicity call was “inactive”. Consider `C[C@H](CO)N1C[C@H](C)[C@@H](CN(C)CC2CC2)OCCCC[C@H](C)Oc2ccc(NC(=O)Nc3cccc4ccccc34)cc2C1=O`, for which the cytotoxicity call was “inactive”. Turning to `C/C=C/c1cnc2c(c1)C(=O)N([C@@H](C)CO)C[C@H](C)[C@@H](CN(C)S(=O)(=O)c1ccc(OC)cc1)O2`, the cytotoxicity call is “inactive”. In the case of `Nc1cc(-c2ccccc2)ccc1O`, the cytotoxicity call was “inactive”. Consider `COCC(=O)NC1CCN(C2CCNCC2)CC1`, for which the cytotoxicity call was “inactive”. For `C[C@@H]1CCCCO[C@@H](CN(C)S(=O)(=O)c2ccc(Cl)cc2)[C@@H](C)CN([C@@H](C)CO)C(=O)c2cc(NS(=O)(=O)c3ccc(Cl)cc3)ccc2O1`, the cytotoxicity call is “inactive”. Turning to `C[C@@H]1CCCCO[C@H](CN(C)CC2CCCCC2)[C@H](C)CN([C@@H](C)CO)C(=O)c2cc(NC(=O)Cc3ccccc3)ccc2O1`, the cytotoxicity call is “inactive”. For `NC(=O)COc1ccccc1`, the cytotoxicity call was “inactive”. `C[C@@H]1CN([C@@H](C)CO)C(=O)Cc2cc(NC(=O)CCCCCC(=O)Nc3ccccc3N)ccc2O[C@H]1CN(C)Cc1ccc(-c2ccccc2)cc1`: the cytotoxicity call was “inactive”. As for `COc1ccc2c3c(n(c2c1)C)[C@H](CO)N(C[C@]13CCN(CC1)C(=O)c1ccncc1)C(=O)C1CCOCC1`, the entry is “inactive”; as for `COCCC(=O)N1C[C@H]2CN(c3cnn(C)c3)C(=O)[C@@H]2C1`, “inactive”; as for `C[C@@]1(F)[C@H](O)[C@@H](CO)O[C@H]1n1ccc(N)nc1=O`, “inactive”. In the case of `C[C@H](CO)N1C[C@H](C)[C@@H](CN(C)C(=O)Nc2cccc3ccccc23)OCCCC[C@H](C)Oc2ccc(NC(=O)c3ccccc3)cc2C1=O`, the cytotoxicity call is “inactive”. Take `O=C(Oc1cccc2cccnc12)c1ccccc1`: the cytotoxicity call is “active”. Take `OCc1cccc(Cn2cncn2)c1`: the cytotoxicity call is “inactive”.

As to `C[C@@H]1CN([C@H](C)CO)C(=O)c2cc(NC(=O)CCC(F)(F)F)ccc2O[C@@H](C)CCCCO[C@H]1CN(C)Cc1ccc(C(=O)O)cc1`, the cytotoxicity call was “inactive”. As to `COCCN1CCCn2c(nc(CNS(C)(=O)=O)cc2=O)C1`, the cytotoxicity call is “inactive”.

Consider `O=C(O)C[C@@H]1CC[C@@H]2[C@H](COC[C@H](O)CN2S(=O)(=O)c2ccc(F)cc2)O1`, for which the cytotoxicity call was “inactive”.
